FBW7 activator – activators of human E3 ligase FBW7; Q969H0; AlphaScreen FBW7–phospho-cyclin E peptide binding, activator screen; normalized activity (activation), % at 26.1 µM; 650,000 compounds, 0.13% hits; AID 1259310; in the data active = normalized activity above about 1.9%;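 note: purified mutant Fbw7 with reduced substrate affinity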
MITF inh – inhibitors of human MITF; AlphaScreen MITF homodimerization, bead proximity signal; inhibition, % at 2.6 µM; 650,000 compounds, 0.91% hits; AID 1259374; in the data active = inhibition above about 50%;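 note: 0% = vehicle wells with protein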
TEAD-YAP block – TEAD-YAP interaction inhibition; HEK-TIYL cells, TEAD-Gal4/YAP UAS-luciferase luminescence; 640,000 compounds, 1.4% hits; inhibition, % at 9.12 µM; in the data active = inhibition above about 32%;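 note: 0% = median of test compound wells and 100% = reference inhibitor wells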
GPR151 ag – human GPR151 activation. Q8TDV0. PathHunter beta-arrestin GPR151 cells, luminescence. activation, % at 11.2 µM. 650,000 compounds, 1% hits. AID 1508602; in the data active = activation above about 4.9%;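 note: 0% = median of compound wells and 100% = cells with positive control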
GPR151 conf act – confirmation of human GPR151 activators; 6,700 tested, under 10 active; activation, % at 11.2 µM; AID 1508609; GPR151 PathHunter beta-arrestin cells, luminescence, 90 min; % of EA-reagent control over plate median; shares compounds with GPR151 ag;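 active = mean percent activation across replicates above the confirmation screen cutoff of 4.91%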
GPR119 counter – GPR119 activation, counter-screen for GPR151 activators; shares compounds with GPR151 ag; GPR119 PathHunter beta-arrestin cells, luminescence, 90 min; 0 = compound-well median, 100 = enzyme-acceptor control; activation, % at 11.2 µM; 6,700 compounds, 0.3% hits; AID 1508611;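 active = mean percent activation in the counterscreen above 29.09%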;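 note: counterscreen on off-target GPR119 to flag nonselective hits from the GPR151 activator screen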
Target sequence (Q8TDV5 whole entry, looked up): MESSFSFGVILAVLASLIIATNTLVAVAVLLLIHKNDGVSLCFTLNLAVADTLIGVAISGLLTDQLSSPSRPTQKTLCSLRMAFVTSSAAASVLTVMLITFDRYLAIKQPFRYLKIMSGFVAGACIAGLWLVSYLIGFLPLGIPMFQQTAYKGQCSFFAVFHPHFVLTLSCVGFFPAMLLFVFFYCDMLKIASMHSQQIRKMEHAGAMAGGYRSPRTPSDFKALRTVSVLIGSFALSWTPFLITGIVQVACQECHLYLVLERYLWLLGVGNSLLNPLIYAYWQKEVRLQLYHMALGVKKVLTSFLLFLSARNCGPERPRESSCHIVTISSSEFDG
Numbers without * were called inactive; · = no result given. In the library only some 3.5% were active in any assay of this set; here they are far more common.

SMILES	FBW7 activator	MITF inh	TEAD-YAP block	GPR151 ag	GPR151 conf act	GPR119 counter
CC(=O)OCC1OC(OC(C)(C)C)C(OC(C)=O)C(OC(C)=O)C1OC(C)=O (stereo not drawn)	0	2	4	1	·	·
c1nc(NCCc2ccc3c(c2)OCCO3)c2ccsc2n1	0	-2	39*	5.6*	2	0
Cc1cc(S(=O)(=O)NCC(C)C)ccc1OCC(=O)Nc1ccc2c(c1)OCCO2	0	12	9	0	·	·
CCOc1cc(C(=O)Nc2ccccc2N2CCOCC2)cc(OCC)c1OCC	0	-2	5	5.8*	0	-9
CCCC1CCC(c2ccc(-c3noc(-c4ccc(F)cc4)n3)cc2)CC1 (stereo not drawn)	0	0	6	-1	·	·
CC1(C)CC(=O)C=C(NCC2NCCc3ccccc32)C1 (stereo not drawn)	0	-6	-4	4	·	·
COc1ccc(CCNc2nc(Nc3ccc(N4CCOCC4)cc3)nc3c2ncn3-c2ccccc2)cc1	0	12	12	6.5*	0	10
O=[N+]([O-])c1cccc(Cl)c1CSc1nnnn1-c1cccc2ccccc12	0	14	4	0	·	·
Cc1csc(NC(=O)CSc2nnc(CSCc3ccc(F)cc3)n2C)n1	0	-10	15	5.1*	0	7
COc1ccc(S(=O)(=O)N(CC(=O)O)c2ccc(Cl)cc2)cc1	0	7	3	5.6*	-1	-15
c1ccc(Oc2cccc(OCCCN3CCNCC3)c2)cc1	0	31	-13	2	·	·
Cc1ccc(-n2c3c(cc(C(=O)Nc4ccc(C#N)cc4)c2=O)C(=O)CC(C)(C)C3)cc1	1	1	5	0	·	·
CCOc1cc(/C=C2\SC(=S)N(CCOC)C2=O)ccc1O	1	17	5	0	·	·
Cc1cc2c(cc1S(=O)(=O)C(C)CC(=O)NCc1ccc(Cl)cc1)OCC(=O)N2 (stereo not drawn)	0	-7	3	-1	·	·
CO[C@@H]1COC(=O)C/C=C/[C@H](C)[C@H](OC)COC(=O)[C@H](C)COC(=O)C/C=C/[C@@H]1C	0	-1	·	5.1*	1	6
CCCCCOc1ccc(C(=O)Nc2c(C(N)=O)oc3ccccc23)cc1	0	6	1	4.9*	2	0
C=CCS/C(=C(/C#N)C(N)=O)c1cc2c([nH]1)CCCC2	0	6	-2	8.6*	0	5
O=C(O)c1ccc(Cn2c(SCc3cc(=O)n4cc(Br)ccc4n3)nc3ccsc3c2=O)cc1	0	5	-18	7.3*	1	16
O=C(O)CCCC(=O)Nc1nc(-c2ccccc2)cs1	0	-13	5	-2	·	·
NC(=O)C1CCN(C(=O)Cc2ccc(Cl)cc2Cl)CC1	0	-1	-8	1	·	·
COCCNc1nccn2c(-c3ccccc3CO)cnc12	0	16	0	0	·	·
C[C@H](CN)Oc1ncccc1C(=O)Nc1ccc2[nH]ncc2c1	0	-9	1	5.7*	-1	4
O=C(Nc1ccc(Cl)c(Cl)c1)c1ccc(F)c(S(=O)(=O)N2CCCC2)c1	0	5	-14	2	·	·
CNS(=O)(=O)c1cccc(C(=O)OCc2cc(C(C)=O)ccc2OC)c1	0	-2	-9	5.0*	0	3
COc1ccccc1Cn1c(=O)c2cccnc2n(CC(=O)Nc2ccccc2)c1=O	0	0	1	7.0*	-1	-8
SMILES	FBW7 activator	MITF inh	TEAD-YAP block	GPR151 ag	GPR151 conf act	GPR119 counter
Cc1ccc(NC(=O)c2c(O)c3c([nH]c2=O)CCCC3)cc1	0	2	2	-1	·	·
CCCCC(=O)Nc1nnc(S(=O)(=O)N(C)c2cccc(C)c2)s1	0	8	1	6.7*	1	-2
COc1ccc(C(O)C(C)c2nc3ccccc3n2C)cc1 (stereo not drawn)	0	-6	5	6.3*	0	2
CC(=O)N(C1=C(Nc2ccccc2)C(=O)c2ccccc2C1=O)c1ccccc1	0	21	9	-2	·	·
CSCCC(NC(=O)c1ccc(Cl)c([N+](=O)[O-])c1)C(=O)O (stereo not drawn)	0	0	5	5.3*	2	12
C#CCOC(=O)CCCNc1ccc([N+](=O)[O-])cc1[N+](=O)[O-]	0	15	1	5.6*	-1	7
Cc1cc(OCCOCCN2CCN(C)CC2)cc(C(C)C)c1	0	32	4	0	·	·
CC1(C)CC(=O)c2sc(NC(=O)COc3ccc(Cl)cc3)nc2C1	0	4	8	6.4*	0	3
COc1cccc(C(=O)c2sc3c(c2N)c(=O)[nH]c(=O)n3C2CCCCC2)c1	1	-17	-7	1	·	·
COc1cc(/C=N/Nc2ccc3nnc(C)n3n2)ccc1O	0	24	1	8.9*	0	11
COc1cccc(C(=O)Nc2nc3ccc(SC)cc3s2)c1OC	0	-15	-14	5.0*	0	8
COc1ccc(CN2CCN(Cc3cnc(-c4ccccc4)s3)CC2CCO)cc1C (stereo not drawn)	0	-5	13	6.7*	0	-4
COc1ccc(CNC(=O)C2CCN(C(=O)c3ccc(Br)cc3)CC2)cc1	0	2	2	6.4*	0	5
CCCC(=O)Nc1ccc(NC(=S)NC(=O)c2ccc(OC)cc2)cc1	0	8	-11	-2	·	·
COc1ccc(N2C(=O)C3C4C=CC(C(OC(C)=O)OC(C)=O)(O4)C3C2=O)c([N+](=O)[O-])c1 (stereo not drawn)	0	-1	17	1	·	·
Cc1ccc(S(=O)(=O)N(CC(O)Cn2nc(C)cc2C)c2cccc([N+](=O)[O-])c2)cc1 (stereo not drawn)	0	7	10	5.8*	3	4
CC(=O)c1ccc(NC(=O)CN2CCCc3ccccc32)cc1	0	-3	5	0	·	·
NC(=O)c1ccccc1NC(=O)CSc1nc2ccccc2o1	0	-4	-32	2	·	·
COc1cccc(CN2C(=O)C3C(C(=O)Nc4cccc(C)c4)C4C=CC3(O4)C2C(=O)NC2CCCCC2C)c1 (stereo not drawn)	0	-4	3	5.5*	0	9
COc1ccc2oc(=Nc3cccc(C)c3)c(-c3nc4ccccc4[nH]3)cc2c1	0	-10	-18	-1	·	·
COc1cc(NC(=O)c2cnc(-c3csc4ccccc34)s2)cc(OC)c1OC	0	5	10	5.1*	0	2
O=C1NC(=S)N/C1=C/c1ccccc1OCc1ccccc1F	0	0	-4	0	·	·
CCN1C(=O)[C@H]2[C@H]3[C@H](O)[C@H](O)C/C(=N\OCC(C)C)[C@@H]3CC[C@H]2C1=O	0	14	·	6.6*	0	12
COc1ccccc1OCc1nc2ccc(-c3ccnc(N)n3)cc2[nH]1	0	12	14	0	·	·
Cc1cc2ncn(S(=O)(=O)c3ccc(S(=O)(=O)N4CCCCC4)cc3)c2cc1C	1	16	-6	7.7*	0	-11
COc1ccc(-n2nnnc2SCC(=O)Nc2ccc3c(c2)OCCO3)cc1OC	0	-3	1	-1	·	·
COC(=O)C1=NNC2C(=O)N(c3ccc(OC)cc3)C(=O)C12 (stereo not drawn)	0	18	8	6.1*	0	8
CCOc1ccc(N(C(C)C(=O)Nc2ccccc2OC)S(C)(=O)=O)cc1 (stereo not drawn)	0	1	17	-1	·	·

Bioassay records deposited in PubChem BioAssay by The Scripps Research Institute Molecular Screening Center.
